RAD54 branch = inhibitors of human RAD54 branch migration; AID 602329; hit rate 0.14% among 360,000; Q92698; RAD54 Holliday junction branch migration, FAM/BHQ fluorescence; inhibition, % at 10.4 µM;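 active = mean normalized replicate activity at least 40 and at least half of replicates scoring 40 or more; inconclusive = only one of the two criteria met; inactive = mean below 40 and under half of replicates reaching 40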;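 also: inhibitors cause a drop in the FAM fluorescence signal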
dFosB act = activators of mouse delta FosB homodimer; hit rate 0.99% among 340,000; purified delta FosB, TAMRA-CDK5 oligo fluorescence polarization; percent of positive-control signal above neutral wells; activation, % at 25 µM; P13346; AID 493131;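 active = mean activation above about 17%, with every replicate also reaching it, limit read from the data, passing the limit was not always enough; inconclusive = only one of the two conditions met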
RAD52 inh = inhibitors of human RAD52 DNA annealing; P43351; recombinant RAD52 DNA annealing, FRET fluorescence; inhibition, % at 18.7 µM; hit rate 0.46% among 360,000;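 active = every replicate showing at least 50% inhibition; inconclusive = mean inhibition at least 50% but not in every replicate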
Target sequence (P43351 whole entry, looked up): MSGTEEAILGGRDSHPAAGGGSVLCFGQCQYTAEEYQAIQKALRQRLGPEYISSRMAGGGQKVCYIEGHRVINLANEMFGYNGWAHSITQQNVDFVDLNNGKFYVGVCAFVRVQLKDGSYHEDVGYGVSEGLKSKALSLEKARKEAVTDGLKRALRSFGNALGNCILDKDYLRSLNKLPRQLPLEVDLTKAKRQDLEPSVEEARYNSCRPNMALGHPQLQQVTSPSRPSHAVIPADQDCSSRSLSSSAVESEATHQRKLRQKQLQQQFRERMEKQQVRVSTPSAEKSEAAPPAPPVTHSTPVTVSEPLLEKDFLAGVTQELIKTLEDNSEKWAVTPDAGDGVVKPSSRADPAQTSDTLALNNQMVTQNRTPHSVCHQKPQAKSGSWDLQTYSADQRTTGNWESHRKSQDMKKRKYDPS
PvdQ acylase = blocks Pseudomonas aeruginosa PvdQ acylase activity; purified PvdQ acylase, fluorescence plate reader; inhibition, % at 10 µM; hit rate 0.063% among 340,000; in the data active = inhibition above about 30%, passing the limit was not always enough; inconclusive = no clear call, values can overlap the other calls
F508del corr = correctors of CFTR F508del function in bronchial epithelial cells. AID 720511. activity (quench increase), % at 7.58 µM. hit rate 0.36% among 350,000. CFBE cells, YFP halide quenching; stimulated with forskolin plus potentiator P3; % fluorescence drop versus neutral controls;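 active = mean added fluorescence quench of at least 8% versus neutral control, with both replicates also reaching 8%; inconclusive = only one of the mean or replicate conditions met; inactive = mean below 8% and not both replicates reaching 8%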;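 also: cells transiently co-express mutant CFTR-F508del with the halide-sensitive YFP; corrector assay measuring rescue of mutant channel to the surface after 24 h compound exposure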
N-glyco inh = blocks N-linked glycosylation in D54 reporter cells; D54 ERlucT glycosylation luciferase reporter, 24 h; percent of 100 nM tunicamycin response; reporter increase, % at 12.5 µM; hit rate 0.23% among 360,000; AID 588692;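 active = mean luciferase reporter signal, scaled so untreated is 0 and the glycosylation-blocking control 100, at or above a set limit in every replicate; inconclusive = mean reaches the limit but not every replicate does; inactive = mean below the limit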;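 also: luciferase carries N-glycosylation sites so blocking glycosylation raises the light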
A number is an active result; 0 = inactive; ? = inconclusive; - = no result shown. Hits are enriched below; roughly 1.5% of the tested compounds scored in any of these assays.

SMILES	RAD54 branch	dFosB act	RAD52 inh	PvdQ acylase	F508del corr	N-glyco inh
COc1ccc2c3c(n(C)c2c1)[C@H](CO)NCC31CCN(Cc2cc(-c3ccccc3)on2)CC1	-	-	66.9	-	12.0	-
C[C@H](CO)N1C[C@H](C)[C@@H](CN(C)Cc2ccc(-c3ccccc3)cc2)Oc2ccc(NC(=O)Nc3ccccc3)cc2C1=O	0	-	0	-	0	-
Nc1ccc(-c2c3ccc(=O)cc-3oc3cc(O)ccc23)cc1C(=O)O	-	0	0	0	8.8	0
O=C(C[C@@H]1C=C[C@@H](NC(=O)c2ccc3c(c2)OCO3)[C@@H](CO)O1)NCc1ccc(Cl)cc1	0	-	0	-	0	-
COCC(=O)N(C)C[C@@H]1Oc2ncc(C#Cc3ccc(OC)cc3)cc2C(=O)N([C@H](C)CO)C[C@@H]1C	0	-	0	-	0	-
CC1N(C)c2cc(NC(=O)c3ccco3)ccc2C1(C)C (stereo unspecified)	-	145	0	0	0	0
CCc1nnc2n1N=C(c1ccc(OC)cc1)CS2	0	0	-	0	-	37
Cc1ccc2nc(SCC(=O)Nc3ccccc3N3CCOCC3)c(C#N)cc2c1	0	0	-	0	-	0
O=C1C=C(NCCc2cc(Br)c(O)c(Br)c2)C(=O)c2ncccc21	-	0	0	0	16	0
CCCC(=O)Nc1ccc2c(c1)OC[C@H](C)N(Cc1cncnc1)C[C@H](C)[C@@H](OC)CN(C)C2=O	-	-	0	-	0	-
O=C(CSc1nc2ccc(Cl)cc2[nH]1)c1ccc2c(c1)OCO2	0	0	-	0	-	0
c1ccc(C2Nc3cccc4cccc(c34)N2)cc1	0	0	0	0	-	0
CCOC(=O)N1CCN(C(=O)c2cccc(N3C(=O)NC4CC3(C)Oc3ccc(Cl)cc34)c2)CC1 (stereo unspecified)	0	0	0	0	0	29.3
C[C@@H]1CCCCO[C@@H](CN(C)C(=O)Nc2ccc(C(F)(F)F)cc2)[C@H](C)CN([C@@H](C)CO)C(=O)c2cc(NS(=O)(=O)c3cn(C)cn3)ccc2O1	0	-	0	-	0	-
CCc1nc(C)cc2c1sc1ccccc12	0	-	0	-	0	0
CO[C@H]1CN(C)C(=O)c2ccc(NC(=O)c3cnccn3)cc2OC[C@@H](C)N(C)C[C@H]1C	0	-	-	-	0	-
COc1cc(OC)cc(-c2c(C#Cc3ccsc3)c3cc(-c4cccc5[nH]ccc45)ccc3n2C)c1	0	17.9	0	0	0	0
CCC1=Nc2cc(C(=O)NCC3CCCO3)ccc2Sc2ccc(Cl)cc21 (stereo unspecified)	0	0	0	0	15	0
Cc1cc(OCC(=O)Nc2ccc(N3CCCC3)cc2)cc(C)c1Cl	0	65	-	0	-	0
Cc1ccc(C(=O)Nc2ccccc2C(=O)N2CC(C)OC(C)C2)cc1 (stereo unspecified)	0	-	0	-	0	45.5
COC(=O)c1cn(C(=O)/C=C/c2ccc(OC)c(OC)c2)c2ccccc12	-	0	0	0	0	36.4
CCc1ccc(NC(=O)Cn2c(=O)n(CCC(=O)NC3CCN(Cc4ccccc4)CC3)c(=O)c3ccccc32)cc1	0	0	0	0	0	37.7
O=C(C1CCC1)N1CC2(C1)[C@@H](c1ccccc1)[C@@H](CO)N2Cc1ccc(Cl)cc1	-	-	67	-	0	-
CO[C@H](CN(C)C(=O)c1cnccn1)[C@@H](C)CN([C@H](C)CO)S(=O)(=O)c1ccc(Cl)cc1	0	-	0	-	0	-
CCOc1ccc(C(=O)Nc2cccc(C)n2)cc1	0	0	-	51	-	0
SMILES	RAD54 branch	dFosB act	RAD52 inh	PvdQ acylase	F508del corr	N-glyco inh
COc1ccc(-c2c(C)c3ccc(O)cc3oc2=O)cc1OC	0	0	0	0	0	0
CC1CN(S(=O)(=O)c2ccc(C(=O)Nc3ccccc3F)cc2)CC(C)O1 (stereo unspecified)	0	0	0	0	9.1	0
Cc1noc(C)c1S(=O)(=O)Nc1ccc2c(c1)C(=O)N([C@@H](C)CO)C[C@@H](C)[C@@H](CN(C)Cc1ccncc1)OCCCC[C@H](C)O2	0	-	0	-	0	-
COc1ccc(C=NNC(=O)CCCC(=O)NN=Cc2ccc(OC)c(O)c2)cc1O	0	0	0	0	15	0
Nc1cccc(N2C(=O)c3cccc4c(N)ccc(c34)C2=O)c1	0	0	0	0	0	0
COc1ccccc1N(C)S(=O)(=O)c1ccc(C(=O)Nc2nccs2)cc1	0	0	0	0	27	0
Clc1ccc(C2=Nn3c(nnc3-c3n[nH]c4c3CCC4)SC2)cc1	0	0	-	0	-	37.1
O=c1cc(N=Nc2ccc(Cl)cc2)[nH]c(=O)[nH]1	0	0	0	0	0	70
COc1ccc(NC(=O)Cn2nnc(C(=O)NCc3ccccc3)c2N)cc1Cl	0	0	-	0	-	0
Cc1ccc(/C=C\c2nccc3c2[nH]c2ccccc23)cc1	0	42	0	0	0	0
O=C(Cc1cccs1)N1CCN(S(=O)(=O)c2ccc(Br)cc2)CC1	0	0	0	0	0	0
CC(C)C#Cc1ccc2c(c1)O[C@@H](CN(C)C(=O)C1CCCCC1)[C@H](C)CN([C@H](C)CO)S2(=O)=O	-	-	-	-	0	-
O=c1cc(-c2ccccc2)[nH]n1-c1nc2ccccc2[nH]1	0	0	-	0	-	40.8
COC(=O)c1c(NC(=O)c2ccccc2)sc2c1CC(C)(C)NC2(C)C	0	0	0	0	0	0
COc1ccc(NC(=O)c2cc(S(=O)(=O)N(C)C)ccc2N2CCCC2)cc1Cl	-	0	0	0	-	36.5
CCC(=O)N1[C@@H]2Cn3c(ccc(/C=C/c4ccccc4)c3=O)[C@H]1[C@@H](C(=O)N(C)C)[C@@H]2CO	0	-	0	-	0	-
Cc1ccc(S(=O)(=O)N2CCN(C(=O)CN(Cc3ccco3)Cc3cccs3)CC2)cc1	0	0	0	0	29.4	0
O=C(N[C@@H]1C=C[C@H](CC(=O)N2CCN(c3ccccc3)CC2)O[C@@H]1CO)c1ccncc1	0	-	0	-	0	-
CO[C@H]1CN(C)C(=O)c2ccc(NC(=O)C3CC3)cc2OC[C@@H](C)N(Cc2cc(F)ccc2F)C[C@H]1C	-	-	-	-	0	-
Cc1cccc(NS(=O)(=O)c2ccc3[nH]c(=O)[nH]c3c2)c1C	0	0	0	0	0	0
O=C(/C=C(\c1ccc(Cl)cc1)n1cncn1)c1ccc(Cl)cc1	0	0	0	0	-	27
COc1ccc(/C=N/Nc2nc(N3CCCCC3)nc(N3CCCCC3)n2)cc1[N+](=O)[O-]	0	0	0	0	0	0
C[C@H](CO)N1C[C@H](C)[C@@H](CN(C)C(=O)Nc2ccc3c(c2)OCO3)Oc2ccc(NC(=O)Nc3cccc4ccccc34)cc2CC1=O	0	-	0	-	0	-
COCC(=O)N(C)C[C@@H]1Oc2cc(C3=CCCC3)ccc2S(=O)(=O)N([C@H](C)CO)C[C@@H]1C	0	-	0	-	0	-
N#Cc1cc2c(nc1SCC(=O)Nc1sc3c(c1C#N)CCC3)CCCC2	0	0	-	0	-	0

Screens (PubChem)
